Laboratory results reported in the supplement of paper PMC11417369.
The full ranking holds about 25,000 sequences; the median of “ln(normalized median fluorescence intensity)” is about 7.1, and the highest 2% start at about 10. The sample holds the highest values, similar sequences and a random draw of the others, so the mix is not that of the screen.

Tested on: PfSIP2 AP2 domain 1 (GST-tagged)
Assay: gcPBM binding intensity (ln(normalized median fluorescence intensity)); higher = stronger DNA binding
How it was run: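 GST-tagged P. falciparum DNA-binding domains produced in E. coli were incubated for 1 h on an Agilent 4 × 180k array of primer-extended double-stranded 36-bp intergenic genomic probes with negative controls. Binding intensity is the highest Masliner-normalised natural-log median intensity across replicate spots of either probe orientation, with bound protein detected by Alexa488 anti-GST antibody at 488 nm.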

Sequence | gcPBM binding intensity (ln)
ATAAGATAGGCATATACACACATTTATTTACAGATA [CACACA_site5754] | 6.87
AGAATATATATAATAGTGCAATGTACAATGAACAAA [GTGCAC_site9577] | 8.01
AAACATTTATCAATGAATCTTTTAATAAGTGTAAAG [XGTACX_negctrl_site80] | 6.79
TTATTTTAATAACCTACACACATTTTGTATATTTTA [CACACA_site4000] | 6.81
TATATATTAATATTTACACACATGCGCACCCATAAA [CACACA_site2410] | 12.1
TGTTTTATTTATTAAGCACACGCGATTTAAAAAATA [CACACA_site981] | 6.79
AAAAAAAAAAGAAATTGTACTTTTTGTTTAATAATT [XGTACX_site4681] | 6.65
TTTTAAAATTATTAGGTGCATATTTATTCTATATTT | 10
TTCAATAGTAAGTATACACACATATAAATAAATAAA [CACACA_site7295] | 6.91
TATTTATATGTATATACATGCACATATATATGAAAC [TGCATGCA_site1005] | 7.7
ATGAACATTTATAAATGTACTCACATATATATATTT [XGTACX_site6692] | 7.02
TCAAAAGAATAATTGGTGCAAATTATATAATATAAT [GTGCAC_site9804] | 10.2
GATATATAAATAGATACACACATACATACATACATA [CACACA_site6260] | 7.18
TTTTATAAATACACACGTACGTGTGCATAACGTTTT [XGTACX_site3199] | 7.21
AAGATAAAATTATGCACACATACGAATAATTTTAAA [CACACA_site1705] | 7.24
ATATAATATTAGTGCACACACAAAAATGTACTAAAC [CACACA_site632] | 10.9
TTTTCAATATATTAATGTACGAATACGCAAATAAGA [XGTACX_site1613] | 7.23
TAAAAATATTTTCATTGTACATATATATAAATATAT [XGTACX_site1123] | 6.97
TAGAATAAATTAATTACACACGGAATTATATATATA [CACACA_site1616] | 7.83
ATTTTTATGTTGAAAAGTACTTGAATCCCATGTAAC [XGTACX_site4453] | 7.09
ATCATATTTATGTTGGTGCATTATGCATGGATTTTA [GTGCAC_site9795] | 9.92
CATATAAGACAAAAGGTGCAATTTTAATGCTTTTAT [GTGCAC_site9432] | 9.98
AGATATTTATTGAGTGCATGTTATAAAGGGAAAAAA [TGCATGCA_site88] | 10.3
ACATGTTCATAATTTTGTACATATTTTTATGAACAT [XGTACX_site3976] | 7.12
CCATTTTAAATATGCACACAGATGCACTAACACATT [CACACA_site5099] | 10.5

Sequence | gcPBM binding intensity (ln)
TTAACAAAACATAAGGTGCTTAAAATTTTATATCAC [GTGCAC_site9839] | 7.96
TAAAAGTATTCCTTTTGTACATATAATGAAAACAAT [XGTACX_site2069] | 6.8
ATAAAAGAATAAATAAAACACATATATATATATATA [XGTACX_negctrl_site31] | 9.43
TATATATATTTTATATGTACGTATGGAACAATATGA [XGTACX_site8167] | 7.38
GGTGCACCCATATACACACACAAATACAATGATAAA [CACACA_site1132] | 12.4
AATAATATTTATTTTTGTACATATGTGCATTATAAA [XGTACX_site3682] | 7.13
TACTTATTTGATTGGGTGCATATATATAGTATGTAT [GTGCAC_site9845] | 10.6
TATGTAATAAATAGTACACACACACCGATATATATA [CACACA_site8389] | 7.46
TCATTAAAGGAAAAATGTACGTATAAATAAATATAT [XGTACX_site2587] | 7.07
TTTTTTTCTATAATACACCAGAAAAAAAAATTAAAA [TGCATGCA_negctrl_site257] | 6.96
ATTTTTTCATATTCTACACACGTGAACAAATGAGTC [CACACA_site5635] | 7.21
TATATAAACCCACCTACACACACAACGTAAATGCAT [CACACA_site8702] | 7.1
TATATGGAGAGATATGCACACTGTATGAATGCCCCC [CACACA_site8853] | 9.32
ATATATATTTTAATAACACACATATATTATATTATA [CACACA_site4387] | 7.06
AATATATATATATGTGCACACATATATAATATGTAT [CACACA_site716] | 8.55
AATTATATTTAGTATATGCACACTTTATGTTTGTTA [CACACA_site2025] | 7.9
TTTGTGTTTATAAATTGTACAAAGGTGCAAGAAGAA [XGTACX_site2159] | 11.2
ATATATATATTTATATTTATATGTAAATATCAACGT [TGCATGCA_negctrl_site32] | 8.59
ATATATATGTATATAACATGCAACATTTAATAATAA [TGCATGCA_site1018] | 7.18
ACACTTAAATATTGTTGTACAAAATGATAAAATGTA [XGTACX_site4588] | 7.13
AAAATGAAGAAGTGCACACATATATATATTTATATA [CACACA_site507] | 10.7
GGTATATTAAAATAGGTGCATAAAACTAAGAGAAAA [GTGCAC_site9781] | 11
CTATTGTTAAATATAATACACACGTTTTTAAAAATA [CACACA_site2183] | 6.97
TGTGCACGCATATACACACACAAATACAATGATAAA [CACACA_site6656] | 10.6
TTCTGTATACGGTGTGCACACAATTAAAAAAAAAAA [CACACA_site1416] | 9.47

Sequence | gcPBM binding intensity (ln)
TATATATTGTTATATACACACATGTATTTAAAAAAT [CACACA_site5737] | 6.91
TTTTATAATCATAATAGTACTTTTTCTTTTTCACAT [XGTACX_site5017] | 6.7
TTAAAAGTTATGGATACACACATATAAATATAGATT [CACACA_site7175] | 6.77
CAAAATTAATAAGTCACACACACATCTATAATATAT [CACACA_site6519] | 6.78
CATAAAAATGAACATACACACATATATTTATTTATA [CACACA_site7222] | 6.85
ATATTACTAATTAATGGTACACGTTATAATAAACTA [XGTACX_site7051] | 7.12
ATATATATATATATTGCACACATATAAATATATATA [CACACA_site8167] | 9.22
TATAAATATACAAACACACATACAAACATATATATA [CACACA_site1120] | 7.27
TAGATTATTATACTAGTGCAAATTATTTAAGAAAAA | 8.09
GAACAAATTACAAGTTGTACTTTATGTAAATTATTA [XGTACX_site5304] | 6.76
TCACCATATAAACGTGCACACTACAAAAATATATAA [CACACA_site5413] | 11
ATTATACACGCGCGCACACACAACAAAAAAAAAAAA [CACACA_site7630] | 7.59
AATAAATATCAATACACACACACAAAAGTGAATAAA [CACACA_site3763] | 6.99
CATATATATTTGTTCACACACACACTAGAAAAAAAA [CACACA_site5380] | 7.29
TACTGTATTATAATTATGATTGACGAAATTAAAAAT [GTGCAC_negctrl_site358] | 6.91
AAATAAAAATTAAAAAAATAGAAACGAATTGAATGC [TGCATGCA_negctrl_site365] | 7.2
AAATAAAAGATATTTTTACACACTTTTGATGAGATC [CACACA_site9000] | 6.75
TTTTATGCATGTGAAGTGCAAAATAAAAAATAAAAT [GTGCAC_site9612] | 10.2
TATTTGATAAATTATACACACACAATATATATAAAA [CACACA_site8625] | 6.94
TTTATTTTATCATTTGCACACGCACCCCCACATAAA [CACACA_site8007] | 11.5
ATTTATTTATTTATATGTACATATATATATATATAT [XGTACX_site339] | 9.54
ATTTATTTATCTAGCTATTCACCATTTTCTTTTGTT [CACACA_negctrl_site1259] | 6.61
TATTGTATATAATAAACACACAATATTAAAAATATA [CACACA_site1057] | 6.8
AAAATTAACGAGTGCACACATATTTAGATAAAATAC [CACACA_site2936] | 11.2
AGAAAAAAACAACATGCACACGCACCCACAAAAAAA [CACACA_site7908] | 10.2

Sequence | gcPBM binding intensity (ln)
ATATATATATATTTATGTACATATATTTTTTTTTTT [XGTACX_site8558] | 8.71
ATATCGGGTGCATTAACACACATTTATTTGAATAAA [CACACA_site2350] | 11.7
GAAAGGACAAGAATAGTGCACATGCAATGTTATTTT [GTGCAC_site9985] | 9.8
GTATGAAAAAAAATATGTACACATATATATTTGGTA [XGTACX_site6309] | 7.07
TCAATATATATAAGAAGTACATGTGAATGAAAAAAA [XGTACX_site1674] | 7.14
TACGCACAAAAATATACACACACACCGATATATTTA [CACACA_site9213] | 7.15
ATGGTTATATTTGAAGTGCAAAAAAAAATATATGTA | 8.55
CAATATTTGTTATGGGTGCAAACCGCATATATATAA [GTGCAC_site9543] | 11
CCTAAAGTGTAAAATTCACACACATATATATATATA [CACACA_site8385] | 8.94
TACATATATATTTGTTCACACACACCCAAAAAAAAA [CACACA_site8788] | 7.01
TATATATATATATGTGCACACATAAAGATATTATTT [CACACA_site3734] | 9.38
ATTATCCATCAAAAGGTGCAAATTTTTAATTATAAA [GTGCAC_site9932] | 11.1
TATGAATGGTTAAGTACACACATATTAAGATATGTA [CACACA_site5852] | 6.99
TTTTTCATTTAGCTTTTACACACTATATATTATTGA [CACACA_site7888] | 7.16
TAATATATTTATAGAGCATGCAACGTAATATTATTA [TGCATGCA_site863] | 7.12
CACCCACACCAACACACACACATATATATATATATA [CACACA_site362] | 9.74
TCTTTTCTCGGAAGGGTGCAAGGAATTAATGAAATA [GTGCAC_site9706] | 11.1
TCCCCTTAATTTAAAACACACAAACAAATAAGTTAG [CACACA_site5973] | 6.91
TTTTTTTATATTATACGCACTAATATATATATATAT [XGTACX_negctrl_site40] | 8.94
GAAAAATTAAAAATAACACACACATATATATATTTA [CACACA_site8896] | 6.98
AAAAAAAAGTTGTAAGTGCATGTATATAATAATATT | 8.08
ATAATTGTTTAAAGGTGTACAATACATATATTTTAA [XGTACX_site3648] | 6.91
